According to PubChem BioAssay (NCI):
Where “and” joins values, the source holds several entries; their conditions need not be identical. Equal values may be shown once. The panel holds about 83,000 compounds, 20% with a hit somewhere; the sample as a whole holds those more often.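 Values shown are percent growth following 48 h exposure of cells in 96-well plates to a single concentration of compound; below 10 was considered active.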 Calls of active or inactive are those of the source.

These compounds were tested on HCC-2998 colon (assay: NCI-60 one-dose screen, 48 h (100 = growth as untreated, 0 = no growth, -100 = all killed)). Conditions: 10 µM unless noted.

Row | Compound | growth
1 | S=C(Nc1ccc(OCc2nc3ccc(Cl)cc3[nH]2)cc1)NC1CCCCC1 | -69.5% (active)
2 | CC(C)(C)C(=O)c1c2c(c3ccc4c5ccccc5ccc4n13)C(=O)c1ccccc1C2=O | 112% (inactive)
3 | COc1ccc(-c2cc(C)nc3[nH]c(=O)sc23)cc1 | 84.2% (inactive)
4 | O=C(Nc1nc2ccccc2s1)Nc1ccccc1Cl | 97.3% (inactive)
5 | COC(=O)c1cc(C(=O)C(C)(C)C)n2c3ccccc3c3ccccc3c12 | 124% (inactive)
6 | CC(=O)Nc1cccc(-n2c(COc3ccc(I)cc3)nc3ccccc32)c1 | 118% (inactive) and 119% (inactive)
7 | COc1ccc(N=Nc2c(N)nn3c(-c4cc5ccccc5oc4=O)ccnc23)cc1 | 38.1% (inactive)
8 | O=C(Nc1ccc(S(=O)(=O)N2CCCCC2)cc1)C(Cl)Cl | 124% (inactive)
9 | CC(C)(C)OC(=O)N1C/C(=C\c2ccc(F)cc2)C(=O)/C(=C/c2ccc(F)cc2)C1 | -98% (active)
10 | O=C(COc1ccc(/C=C2/C(=O)Nc3ccc(Cl)cc32)cc1)Nc1ccc(Br)cc1 | 41.6% (inactive)
11 | O=C(Cn1c(-c2ccccc2)nc2ccccc21)N=Nc1c(O)[nH]c2ccc(Br)cc12 | 0.134% (active)
12 | COc1cccc(-c2ccc(/C=N/NC(=O)c3[nH]c4ccc(Br)cc4c3-c3ccccc3)s2)c1 | 5.11% (active)
13 | O=C(c1ccc(Cl)cc1)C1[C@H](c2ccccc2Cl)[C@@H](c2ccccc2)NC12C(=O)Nc1ccc(Cl)cc12 (stereo partly specified) | -85.6% (active)
14 | COc1ccc(-c2cc(-c3ccccc3)c(C#N)c(=O)[nH]2)cc1S(N)(=O)=O | 122% (inactive)
15 | CN(C)c1nc(NCCNS(=O)(=O)c2ccc(C(=O)/C=C/c3ccccc3)cc2)nc(N2CCOCC2)n1 | 89.4% (inactive)
16 | N#CC1=C(c2cccs2)Nc2c(c(-c3ccccc3)nn2-c2ccccc2)C12C(=O)Nc1ccc(Cl)cc12 (stereo unspecified) | 26.1% (inactive)
17 | C#CCN(C)CCCOc1ccc(N(C)C(=O)c2cc(C(C)C)c(O)cc2O)cc1Cl | -38.4% (active)
18 | COc1ccc2c(c1)C(=O)N(C)C2C1c2c(cc3c(c2OC)OCO3)CCN1C (stereo unspecified) | 63.2% (inactive)
19 | Cc1ccc(N=Nc2c(N)nn3c(-c4cc5cc(Br)ccc5oc4=O)ccnc23)cc1 | 87.1% (inactive)

Row | Compound | growth
20 | O=C(CSc1nnc(-c2ccc(-c3nc4ccc(Cl)cc4[nH]3)cc2)o1)Nc1ccccc1 | 98.9% (inactive)
21 | COc1ccc2ccccc2c1/C=C1\SC(=Nc2ccc(O)cc2)NC1=O | -0.301% (active)
22 | Cc1ccc(N=Nc2c(N)nn3c(-c4cc5ccccc5oc4=O)ccnc23)cc1 | -21.1% (active)
23 | COc1ccc2nc(NC(=O)c3ccc(N(C)C)cc3)sc2c1 | 98.2% (inactive)
24 | CC1=C(C)C(=O)C(N2CCSCC2)=CC1=O | 109% (inactive)
25 | O=C(CSc1nnc(-c2ccc(-c3nc4ccccc4[nH]3)cc2)o1)Nc1ccc(Cl)cc1 | 59.6% (inactive)
26 | CC[C@]12C=CCN3CC[C@]4(C(=C(C(=O)OC)C1)Nc1cc(OC)c([C@@H]5[C@H]6O[C@H]6[C@@]6(CC)CC(C(=O)OC)=C7Nc8cc(OC)ccc8[C@@]78CCN5[C@@H]68)cc14)[C@@H]32 | 112% (inactive)
27 | CC(=O)c1ccc2c(N)c(C(=O)Nc3ccc(C(F)(F)F)cc3)sc2n1 | 83.6% (inactive)
28 | COc1ccc2c(c1)N=c1c-2cc2c(O)[nH]c(=S)n2c1=O | 60.1% (inactive)
29 | CN1CCN(CCS(=O)(=O)Nc2cc(-c3ccc4ncnc(Nc5ccc(F)c(Cl)c5)c4c3)cnc2Cl)CC1 | -8.06% (active)
30 | C[C@@H](Nc1c(C#N)cnc2ccc(-c3cnc4[nH]ncc4c3)cc12)c1ccccc1 | 33.3% (inactive)
31 | CN1CCc2c(sc3ncnc(N/N=C/c4cccc(Cl)c4Cl)c23)C1 | 6.03% (active)
32 | COc1ccc(C2=NN(C(=O)[C@H]3[C@@H](c4ccco4)c4sc(=O)[nH]c4S[C@@H]3C)C(c3ccc4ccccc4c3)C2)cc1 (stereo partly specified) | 27.3% (inactive)
33 | N#Cc1c(-c2ccc(F)cc2)nc(SCc2ccc(F)cc2)nc1N1CCNCC1 | -91% (active)
34 | O=C(CSc1nnc(-c2ccc(-c3nc4ccccc4[nH]3)cc2)o1)Nc1ccc(Br)cc1 | 71.2% (inactive)
35 | CN(C)CCCNC(=S)Nc1ccc(/C=C/c2ccc(Cl)cc2)cc1 | -84.2% (active)
36 | N/C(=N\c1nc2ccccc2s1)NC(=O)Nc1ccccc1F | 45.9% (inactive)
37 | CN1C(=O)/C(=C\C(=O)c2cc3ccccc3oc2=O)c2ccccc21 | 74.2% (inactive)
38 | COc1ccc(-n2c(NC(=O)N3CCN(C)CC3)c(C#N)c3ccccc32)cc1 | 89% (inactive)

These compounds were tested on KM12 colon in the same assay as above. Conditions: 10 µM unless noted.

Row | Compound | growth
39 | S=C(Nc1ccc(OCc2nc3ccc(Cl)cc3[nH]2)cc1)NC1CCCCC1 | -12.5% (active)
40 | CC(C)(C)C(=O)c1c2c(c3ccc4c5ccccc5ccc4n13)C(=O)c1ccccc1C2=O | 94.4% (inactive)
41 | COc1ccc(-c2cc(C)nc3[nH]c(=O)sc23)cc1 | 81.3% (inactive)
42 | O=C(Nc1nc2ccccc2s1)Nc1ccccc1Cl | 93.1% (inactive)
43 | COC(=O)c1cc(C(=O)C(C)(C)C)n2c3ccccc3c3ccccc3c12 | 79.5% (inactive)
44 | CC(=O)Nc1cccc(-n2c(COc3ccc(I)cc3)nc3ccccc32)c1 | 94.7% (inactive) and 98.5% (inactive)
45 | COc1ccc(N=Nc2c(N)nn3c(-c4cc5ccccc5oc4=O)ccnc23)cc1 | 51.1% (inactive)
46 | O=C(Nc1ccc(S(=O)(=O)N2CCCCC2)cc1)C(Cl)Cl | 104% (inactive)
47 | CC(C)(C)OC(=O)N1C/C(=C\c2ccc(F)cc2)C(=O)/C(=C/c2ccc(F)cc2)C1 | -90.7% (active)
48 | O=C(COc1ccc(/C=C2/C(=O)Nc3ccc(Cl)cc32)cc1)Nc1ccc(Br)cc1 | 2.45% (active)
49 | O=C(Cn1c(-c2ccccc2)nc2ccccc21)N=Nc1c(O)[nH]c2ccc(Br)cc12 | 15% (inactive)
50 | COc1cccc(-c2ccc(/C=N/NC(=O)c3[nH]c4ccc(Br)cc4c3-c3ccccc3)s2)c1 | -14.2% (active)
51 | O=C(c1ccc(Cl)cc1)C1[C@H](c2ccccc2Cl)[C@@H](c2ccccc2)NC12C(=O)Nc1ccc(Cl)cc12 (stereo partly specified) | -48% (active)
52 | COc1ccc(-c2cc(-c3ccccc3)c(C#N)c(=O)[nH]2)cc1S(N)(=O)=O | 103% (inactive)
53 | CN(C)c1nc(NCCNS(=O)(=O)c2ccc(C(=O)/C=C/c3ccccc3)cc2)nc(N2CCOCC2)n1 | -11.1% (active)
54 | N#CC1=C(c2cccs2)Nc2c(c(-c3ccccc3)nn2-c2ccccc2)C12C(=O)Nc1ccc(Cl)cc12 (stereo unspecified) | 15.3% (inactive)
55 | C#CCN(C)CCCOc1ccc(N(C)C(=O)c2cc(C(C)C)c(O)cc2O)cc1Cl | 5.69% (active)
56 | COc1ccc2c(c1)C(=O)N(C)C2C1c2c(cc3c(c2OC)OCO3)CCN1C (stereo unspecified) | 15.9% (inactive)
57 | Cc1ccc(N=Nc2c(N)nn3c(-c4cc5cc(Br)ccc5oc4=O)ccnc23)cc1 | 72.4% (inactive)

Row | Compound | growth
58 | O=C(CSc1nnc(-c2ccc(-c3nc4ccc(Cl)cc4[nH]3)cc2)o1)Nc1ccccc1 | 34.1% (inactive)
59 | COc1ccc2ccccc2c1/C=C1\SC(=Nc2ccc(O)cc2)NC1=O | 17.3% (inactive)
60 | Cc1ccc(N=Nc2c(N)nn3c(-c4cc5ccccc5oc4=O)ccnc23)cc1 | 31.3% (inactive)
61 | COc1ccc2nc(NC(=O)c3ccc(N(C)C)cc3)sc2c1 | 57.8% (inactive)
62 | CC1=C(C)C(=O)C(N2CCSCC2)=CC1=O | 105% (inactive)
63 | O=C(CSc1nnc(-c2ccc(-c3nc4ccccc4[nH]3)cc2)o1)Nc1ccc(Cl)cc1 | 22.9% (inactive)
64 | CC[C@]12C=CCN3CC[C@]4(C(=C(C(=O)OC)C1)Nc1cc(OC)c([C@@H]5[C@H]6O[C@H]6[C@@]6(CC)CC(C(=O)OC)=C7Nc8cc(OC)ccc8[C@@]78CCN5[C@@H]68)cc14)[C@@H]32 | 49.6% (inactive)
65 | CC(=O)c1ccc2c(N)c(C(=O)Nc3ccc(C(F)(F)F)cc3)sc2n1 | 56.7% (inactive)
66 | COc1ccc2c(c1)N=c1c-2cc2c(O)[nH]c(=S)n2c1=O | 42.7% (inactive)
67 | CN1CCN(CCS(=O)(=O)Nc2cc(-c3ccc4ncnc(Nc5ccc(F)c(Cl)c5)c4c3)cnc2Cl)CC1 | 46.4% (inactive)
68 | C[C@@H](Nc1c(C#N)cnc2ccc(-c3cnc4[nH]ncc4c3)cc12)c1ccccc1 | 30% (inactive)
69 | CN1CCc2c(sc3ncnc(N/N=C/c4cccc(Cl)c4Cl)c23)C1 | 88% (inactive)
70 | COc1ccc(C2=NN(C(=O)[C@H]3[C@@H](c4ccco4)c4sc(=O)[nH]c4S[C@@H]3C)C(c3ccc4ccccc4c3)C2)cc1 (stereo partly specified) | 33.9% (inactive)
71 | N#Cc1c(-c2ccc(F)cc2)nc(SCc2ccc(F)cc2)nc1N1CCNCC1 | -81.2% (active)
72 | O=C(CSc1nnc(-c2ccc(-c3nc4ccccc4[nH]3)cc2)o1)Nc1ccc(Br)cc1 | 21.7% (inactive)
73 | CN(C)CCCNC(=S)Nc1ccc(/C=C/c2ccc(Cl)cc2)cc1 | -36.8% (active)
74 | N/C(=N\c1nc2ccccc2s1)NC(=O)Nc1ccccc1F | 22.6% (inactive)
75 | CN1C(=O)/C(=C\C(=O)c2cc3ccccc3oc2=O)c2ccccc21 | 85.1% (inactive)
76 | COc1ccc(-n2c(NC(=O)N3CCN(C)CC3)c(C#N)c3ccccc32)cc1 | 34.1% (inactive)
